Data on seven molecules can be found in PubChem BioAssay (Tox21).

Values joined by “and” are separate entries in the source; they are usually repeats but may differ in a detail not shown here. Equal values may be shown once. Results filed as inconclusive are left out. More than one record can exist for a structure, and the calls need not agree. Active and inactive are the calls of the source. Unless noted, the call rests on the fitted dose curve; in most records, active means well fitted curve in the direction sought with a large enough effect in the repeat runs; inconclusive means weak or mixed curves; inactive means no such curve, though single readings can be large; an effect the other way counts as inactive or inconclusive.

Assay [1] can be described thus: qHTS RealTime-Glo MT Cell Viability Assay in HEK293 cells - 0 hour (AID 1224880). Further: top concentration of the series differs between compounds; nearly all actives have a fitted effect of over 45% in size. In outline:
(§1)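 600 HEK293 cells per well, dispensed already mixed with RealTime-Glo MT reagents. Compound dosing came 5 h later. The same wells were read for luminescence at 0, 8, 16, 24, 32 and 40 h of exposure at 37 C.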
(In qHTS, concentration-response curves come from the screen itself.)

A short description of assay [2]: A CellTox Green Cytotoxicity Assay to monitor cytotoxicity in HEK293 cells - 32 hour (AID 1224881). Further: nearly all actives have a fitted effect of over 40% in size. Summed up: (§2)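 Dead-cell fluorescence measured kinetically: asymmetric cyanine dye, HEK293, 600 cells/well, 5 h settle, 23 nL cpd/DMSO, 37 C, reads 0–40 h every 8 h.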
Assay [3] in a line: A CellTox Green Cytotoxicity Assay to monitor cytotoxicity in HepG2 cells - 0 hour (AID 1224882). Further: nearly all actives have a fitted effect of over 35% in size. Summed up: (§3)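 First, HepG2 cells (600/well) mixed with reagent were plated; second, after 5 h at 37 C they received compounds via pintool; third, fluorescence was measured at 0 h through 40 h at 8 h intervals.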
A short description of assay [4]: A CellTox Green Cytotoxicity Assay to monitor cytotoxicity in HepG2 cells - 32 hour (AID 1224883). Further: nearly all actives have a fitted effect of over 50% in size. Further: potency means the concentration at half of the fitted maximal effect. In outline: as §3
Assay [5] can be described thus: qHTS RealTime-Glo MT Cell Viability Assay in HEK293 cells - 24 hour (AID 1224886). Further: nearly all actives have a fitted effect of over 50% in size. Further: potency means the concentration at half of the fitted maximal effect. In outline:
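HEK293 cells were seeded at 600 cells/well together with NanoLuc luciferase and cell-permeant prosubstrate, preincubated 5 h at 37 C/5% CO2, then given compound in DMSO by pintool. Luminescence from viable-cell prosubstrate reduction was read repeatedly over 40 h.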

A short description of assay [6]: qHTS RealTime-Glo MT Cell Viability Assay in HEK293 cells - 8 hour (AID 1224887). Further: top concentration of the series differs between compounds; nearly all actives have a fitted effect of over 50% in size. Summed up:
as §1

A short description of assay [7]: A CellTox Green Cytotoxicity Assay to monitor cytotoxicity in HEK293 cells - 16 hour (AID 1224888). Further: nearly all actives have a fitted effect of over 35% in size. In outline: as §2
Assay [8] is described as follows: qHTS RealTime-Glo MT Cell Viability Assay in HepG2 cells - 0 hour (AID 1224889). Further: nearly all actives have a fitted effect of over 50% in size. Summed up:
(§4)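 HepG2 cells were seeded at 600 cells/well together with NanoLuc luciferase and a cell-permeant prosubstrate, preincubated 5 h at 37 C/5% CO2, then pin-dosed with compounds in DMSO. Nonlytic luminescence from viable cells was read at each time point.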

Assay [9] is described as follows: A CellTox Green Cytotoxicity Assay to monitor cytotoxicity in HepG2 cells - 8 hour (AID 1224890). Further: nearly all actives have a fitted effect of over 45% in size. In outline: as §3
The nature of assay [10]: qHTS assay to identify small molecule antagonists of the estrogen receptor alpha (ER-alpha) signaling pathway using the BG1 cell line in the presence of 0.1 nM 17-beta-estradiol - cell viability counter screen (AID 1259241). Further: nearly all actives have a fitted effect of over 40% in size. Further: potency means the concentration at half of the fitted maximal effect. In outline:
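Cytotoxicity counter-screen: live-cell protease activity measured by fluorescence (30 min reagent step) in the same wells. Cells were VM7Luc4E2 with endogenous ER-alpha and ERE-driven luciferase, treated 22 hr at 37C alongside 0.1 nM 17beta-estradiol final.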

A short description of assay [11]: qHTS assay to identify small molecule antagonists of the androgen receptor (AR) signaling pathway using the MDA cell line in the presence of 0.5 nM R1881 - cell viability counter screen (AID 1259242). Further: nearly all actives have a fitted effect of over 45% in size. Further: potency means the concentration at half of the fitted maximal effect. Summed up: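 qHTS format. MDA-kb2 (MMTV-luc, AR/GR responsive) + cpd + 0.5 nM R1881 final, 16 hr 37C/0% CO2 → CellTiter-Fluor 30 min → fluorescence intensity.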
In assay [12] the target is Androgen receptor (Homo sapiens) (UniProt P10275). The experiment in a line: qHTS assay to identify small molecule antagonists of the androgen receptor (AR) signaling pathway using the MDA cell line in the presence of 0.5 nM R1881 (AID 1259243). Further: nearly all actives have a fitted effect of over 50% in size. In outline: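 Antagonist mode quantitative HTS in MDA-kb2 MMTV-luciferase cells, agonist R1881 at 0.5 nM final, 16 hr exposure at 37C and 0% CO2, luminescent detection.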

Assay [13] concerns the target Estrogen receptor (Homo sapiens) (UniProt P03372). The experiment in a line: qHTS assay to identify small molecule antagonists of the estrogen receptor alpha (ER-alpha) signaling pathway using the BG1 cell line in the presence of 0.1 nM 17-beta-estradiol (AID 1259244). Further: nearly all actives have a fitted effect of over 50% in size. Further: potency means the concentration at half of the fitted maximal effect. Summed up: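 Reporter is a stably transfected luciferase under four estrogen responsive elements in VM7Luc4E2 cells expressing native full-length ER-alpha; inhibition of 0.1 nM (final) 17beta-estradiol-driven signal over 22 h is read by luminescence.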

Assay [14] is described as follows: qHTS assay to identify small molecule HDAC inhibitors (AID 1259364).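 Further: wild-type HCT-116 cells with endogenous class I/II HDAC activity; top concentration of the series differs between compounds; nearly all actives have a fitted effect of over 45% in size.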 Summed up: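 Quantitative high-throughput format: overnight-seeded HCT-116 cells got compounds for 2 hr at 37C; HDAC-Glo I/II reagent added, 30 min RT, luminescence measured.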
Assay [15] can be described thus: qHTS assay to identify small molecule HDAC inhibitors - cell viability counter screen (AID 1259365). In outline: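 CellTiter-Glo luminescence (30 min, room temperature) reported viability after a 2 h compound exposure at 37 C. Cells: wild-type HCT-116, 1,500 per well, seeded the night before.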
Assay [16] in a line: qHTS assay to identify small molecule agonists of the sonic hedgehog signaling (Shh) pathway - cell viability counter screen (AID 1259366). Further: nearly all actives have a fitted effect of over 50% in size. Further: potency means the concentration at half of the fitted maximal effect. Summed up:
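Cytotoxicity counter screen: CellTiter-Fluor reagent added after 23 h compound exposure, then 1 h at 37C and fluorescence read. Cells were 3T3 Gli1-Luc, seeded 2,000 per well and dosed 4 h post-plating.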

Assay [17] in a line: qHTS assay to identify small molecule antagonists of the sonic hedgehog signaling (Shh) pathway - cell viability counter screen (AID 1259367). Further: nearly all actives have a fitted effect of over 55% in size. Further: potency means the concentration at half of the fitted maximal effect. In outline: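 Tox21 library chemicals were tested on a Gli1-Luc NIH/3T3 clone (2,000 cells/well) stimulated by conditioned medium; viability was quantified as fluorescence from CellTiter-Fluor reagent added at 23 hr.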
The nature of assay [18]: qHTS RealTime-Glo MT Cell Viability Assay in HepG2 cells - 16 hour (AID 1224885). Further: nearly all actives have a fitted effect of over 50% in size. In outline: as §4
Assay [19] is described as follows: qHTS assay to identify small molecule phospholipidosis (PLD) inducers (AID 1259344; active means well fitted curve in the direction sought with a large enough effect; an effect the other way counts as inactive or inconclusive). In outline:
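Image-based: LipidTOX Red pit count/intensity per well and per cell; HepG2, 24 h compound at 37 C, PFA fixation, Hoechst counterstain.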

Estrogen receptor (Homo sapiens), sequence (P03372 whole entry, looked up): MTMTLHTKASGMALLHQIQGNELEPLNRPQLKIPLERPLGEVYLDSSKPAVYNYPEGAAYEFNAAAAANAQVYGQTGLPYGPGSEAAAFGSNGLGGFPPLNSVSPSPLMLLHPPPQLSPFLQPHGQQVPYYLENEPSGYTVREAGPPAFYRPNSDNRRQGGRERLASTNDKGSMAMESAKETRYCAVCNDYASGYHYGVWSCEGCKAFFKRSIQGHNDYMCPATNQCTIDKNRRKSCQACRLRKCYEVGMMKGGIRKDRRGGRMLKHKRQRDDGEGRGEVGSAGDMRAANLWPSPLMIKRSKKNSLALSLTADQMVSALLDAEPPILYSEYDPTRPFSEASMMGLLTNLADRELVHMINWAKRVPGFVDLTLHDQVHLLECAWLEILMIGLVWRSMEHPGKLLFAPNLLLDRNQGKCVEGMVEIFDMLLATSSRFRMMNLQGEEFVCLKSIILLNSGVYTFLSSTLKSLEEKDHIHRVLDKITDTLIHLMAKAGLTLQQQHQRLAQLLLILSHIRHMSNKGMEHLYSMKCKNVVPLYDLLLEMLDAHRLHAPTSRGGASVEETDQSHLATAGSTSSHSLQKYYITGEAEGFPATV
Androgen receptor (Homo sapiens), sequence (P10275 whole entry, looked up): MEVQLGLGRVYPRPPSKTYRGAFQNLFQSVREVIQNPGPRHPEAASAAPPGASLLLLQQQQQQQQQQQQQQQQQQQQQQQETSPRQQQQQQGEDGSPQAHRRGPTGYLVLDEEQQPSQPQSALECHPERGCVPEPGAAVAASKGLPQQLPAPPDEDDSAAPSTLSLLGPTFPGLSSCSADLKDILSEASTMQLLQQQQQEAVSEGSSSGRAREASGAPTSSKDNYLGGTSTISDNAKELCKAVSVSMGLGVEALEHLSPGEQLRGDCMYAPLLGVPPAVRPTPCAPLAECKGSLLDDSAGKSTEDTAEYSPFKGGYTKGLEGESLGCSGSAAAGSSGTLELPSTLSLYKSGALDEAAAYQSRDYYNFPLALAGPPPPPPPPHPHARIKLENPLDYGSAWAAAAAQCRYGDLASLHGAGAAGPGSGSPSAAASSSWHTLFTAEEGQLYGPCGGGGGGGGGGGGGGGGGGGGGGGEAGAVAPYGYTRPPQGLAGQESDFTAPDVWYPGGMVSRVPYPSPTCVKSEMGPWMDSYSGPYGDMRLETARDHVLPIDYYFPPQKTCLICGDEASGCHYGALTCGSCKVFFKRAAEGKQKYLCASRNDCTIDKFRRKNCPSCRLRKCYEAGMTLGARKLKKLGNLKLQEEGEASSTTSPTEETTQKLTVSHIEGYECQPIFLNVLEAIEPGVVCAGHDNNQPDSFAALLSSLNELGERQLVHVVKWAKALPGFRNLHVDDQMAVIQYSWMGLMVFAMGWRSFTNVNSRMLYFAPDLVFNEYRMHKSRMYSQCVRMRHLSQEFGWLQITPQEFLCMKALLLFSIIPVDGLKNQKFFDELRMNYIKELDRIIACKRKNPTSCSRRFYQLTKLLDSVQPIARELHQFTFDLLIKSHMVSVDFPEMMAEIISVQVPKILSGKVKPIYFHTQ

As for `OCC1CCCO1` (stereo unspecified), the Potency entry in assay [1], in assay [2], in assay [3], in assay [4], in [5] and in assay [6] was “inactive” each time. For the same molecule, the Potency result in assay [7], in assay [8], in assay [9], in [10], in assay [11] and in assay [13] was “inactive” throughout. Also, the Potency entry in [14], in assay [16] and in assay [17] was “inactive” throughout. Besides, the result in assay [12] and in [15] was inactive.

As to `CN(C)c1ccc(C(=N)c2ccc(N(C)C)cc2)cc1`, the Potency result in assay [1], in [2], in assay [3], in [6], in assay [7] and in assay [8] was “inactive” throughout. For the same molecule, the Potency result in assay [9] and in [14] was “inactive” in each case. Further, the Potency in assay [4] was 4.84 µM (active) and 18.8 µM (active); in [5], 3.42 µM (active) and 4.2 µM (active); in assay [10] it was 18.6 µM (active); in [11], 48 µM (active) and 46.7 µM (active); in assay [13], 17 µM (active) and 23.4 µM (active); in [16], 48 µM (active). Moreover, the Potency in [17] is 48 µM (active) and 23.4 µM (active). The result in assay [15] was inactive.

Turning to `C[C@@H](O)[C@H]1C(=O)N2C(C(=O)O)=C(S[C@@H]3CN[C@H](C(=O)N(C)C)C3)[C@H](C)[C@H]12`, the Potency result in [1], in assay [2], in [3], in assay [4], in assay [18] and in [5] was “inactive” each time. Besides, the Potency entry in [6], in assay [7], in assay [8], in assay [9], in [10] and in assay [11] was “inactive” throughout. For the same molecule, the Potency result in assay [14], in assay [16] and in [17] was “inactive” in each case. Besides, the call in assay [19] and in assay [15] was inactive.

Take `O=S(=O)(Oc1ccc(Cl)cc1Cl)c1ccccc1`: the Potency result in assay [1], in assay [2], in [3], in assay [4], in [18] and in [5] was “inactive” in each case. In addition, the Potency result in assay [6], in assay [7], in assay [8], in [9], in assay [10] and in [11] was “inactive” in each case. Also, the Potency result in [13], in assay [14], in [16] and in assay [17] was “inactive” each time. The result in assay [15] was inactive.

In the case of `Nc1c(S(=O)(=O)O)cc(Br)c2c1C(=O)c1ccccc1C2=O`, the Potency entry in assay [1], in assay [2], in [3], in assay [4], in assay [18] and in assay [5] was “inactive” in each case. For the same molecule, the Potency result in [6], in assay [7], in [8], in assay [9], in assay [13] and in assay [14] was “inactive” in each case. Also, the Potency result was “inactive and 24.3 µM (active)” in [11]; “inactive and 30.6 µM (active)” in assay [16]; “inactive and 27.3 µM (active)” in assay [17]. In [15], the call was inactive.

As for `CCCCNC(N)=O`, the Potency result in [1], in assay [2], in assay [3], in assay [4], in assay [18] and in assay [5] was “inactive” in each case. Further, the Potency entry in [6], in assay [7], in [8], in assay [9], in assay [10] and in [11] was “inactive” each time. For the same molecule, the Potency entry in assay [14], in assay [16] and in [17] was “inactive” in each case. Besides, in assay [15], the molecule was called inactive.

`CCCCCCCCC`: the Potency result in assay [1], in assay [2], in [3], in [4], in [18] and in [5] was “inactive” each time. In addition, the Potency entry in [6], in assay [7], in assay [8], in [9], in assay [10] and in [11] was “inactive” in each case. In addition, the Potency entry in assay [13], in assay [14], in [16] and in assay [17] was “inactive” each time. Besides, the molecule was called inactive in assay [15].
